Pf growth 48h – inhibits P. falciparum growth in the first generation, 48 h. P. falciparum luciferase growth in erythrocytes, 48 h. Potency, µM (highest dose often 28.7 µM), hits mostly inhibitors. 5.9% of 310,000 active. AID 504832
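In quantitative HTS format, infected erythrocytes bearing luciferase-reporter parasites were treated for a single generation at 37 C. Luminescence after adding detection reagent served as the growth measure.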
Cycloheximide cs – counter-screen hit for Shiga toxin inhibitors, cycloheximide | AID 2314 | max response, % | 12% of 300,000 active | cell reporter, cycloheximide protein synthesis inhibition counterscreen; in the data active = max response mostly above about 13%, no sharp cut-off; inactive = mostly below about 14%; also: read at 38.3 µM for the half of the compounds with a filed dose
HCMV inh – blocks human cytomegalovirus replication | 4.5% of 410,000 active | activity change, negative = inhibition, % at 57.5 µM | AID 1259415 | HFF cells, HCMV-luciferase reporter, 72 h; hits give low values; in the data active = activity change below about -60%; inconclusive = no clear call, values can overlap the other calls; inactive = above about -39%
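Compounds were evaluated in HFFs infected with an HCMV luciferase reporter virus (MOI 1 PFU/cell). Luciferase in lysates collected 72 h post infection served as the replication measure.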
Pf growth 96h – inhibits malaria parasite growth, 96 h; P. falciparum luciferase reporter growth, 96 h; AID 504834; 6.9% of 320,000 active; Potency, µM (top dose mostly 28.7 µM), most hits filed as inhibitors
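Two-generation exposure (96 h) targets delayed-death phenotype. Reporter parasites carrying integrated firefly luciferase, in red cells at 2% hematocrit and 0.05% parasitemia final, kept at 37 C, 5% CO2; luminescence loss indicates inhibition.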
Shiga inhibitor – Shiga toxin inhibition; Vero cells, Shiga toxin protein synthesis inhibition reporter; inhibition, % at 38.7 µM; 9.2% of 290,000 active; AID 2315; in the data active = inhibition mostly above about 28%, no sharp cut-off; inactive = mostly below about 43%
Numbers stand for hits; – = inactive; ? = inconclusive; · = no result shown. Shown are actives, neighbours in structure and some others; about 20% of the full set was active somewhere. Unless noted, calls follow the shape of the dose curve; as a rule, active = well fitted inhibition curve with a large enough effect; inconclusive = small, poorly fitted or top-dose-only effect, or another doubt; inactive = no such curve, though single readings can be large or run the other way.

SMILES	Pf growth 48h	Cycloheximide cs	HCMV inh	Pf growth 96h	Shiga inhibitor
Cc1ccc(C(=O)CSc2cc(C)nc(SCC(=O)c3ccccc3)n2)cc1	–	–	–	·	–
CCOC(=O)N(Cc1ccccc1)Cc1ccc(C(=O)N[C@@H](Cc2ccccc2)C(=O)O)cc1	·	·	–	·	·
COC(=O)c1ccccc1NC(=O)c1ccc2nccnc2c1	–	–	–	?	–
CC(C)(C)c1ccc(/C=C/C(=O)N2CCOCC2)cc1	–	65.5	–	–	113.2
CC(C)(C)c1nc2cc(Cl)c([N+](=O)[O-])cc2o1	–	–	–	–	–
CC1CCCN(CC(O)CN2CCN(CC(O)CN3CCCC(C)C3)C(C)C2)C1 (configuration not stated)	·	·	–	·	·
Cc1ccc(C2C3=C(CC(C)(C)CC3=O)OC3=C2C(=O)CC(C)(C)C3)cc1	10.4µM	–	–	–	–
COc1ccc(C(=O)Nc2cccc(NC(=O)c3ccc(OC)c(OC)c3)n2)cc1OC	10µM	22	–	–	39
Cc1cc2c(N)cccc2nn1	?	–	–	–	–
CC(C)CC(=O)NC(c1ccccc1)c1c(O)ccc2ccccc12 (configuration not stated)	?	–	–	?	–
COc1cc(C(=O)N/N=C/c2sc(=O)n(-c3ccccc3)c2Cl)cc(OC)c1OC	–	18.6	?	–	–
CCN(CC)/C(Sc1ccccc1)=C(\C(Cl)=C(Cl)Cl)[N+](=O)[O-]	–	–	–	–	–
O=C(Nc1ccnn1C1CCN(C(=O)c2ccc(F)cc2)CC1)C1CCOC1 (configuration not stated)	–	–	–	–	–
Cc1ccc(Nc2c([N+](=O)[O-])c(=O)oc3ccccc23)cc1C	?	–	–	–	–
O=C(CN1CCOCC1)Nc1ccc2c(c1)CCC2	–	17	–	–	–
c1ccc(Nc2cccc(Nc3ccccc3)n2)cc1	·	34.5	–	–	55.4
O=C(NCCCC1CCCC1)C1CCC(=O)N(Cc2cccc(C(F)(F)F)c2)C1 (configuration not stated)	–	–	–	12µM	–
COc1ccc(S(=O)(=O)N2CCCCCC2)cc1C(=O)Nc1cc(C)ccn1	9.28µM	·	–	10.4µM	·
O=C(NCc1ccc(F)cc1)C(=O)NCC(c1ccc2c(c1)OCO2)N1CCOCC1 (configuration not stated)	·	·	–	·	·
CSc1cccc(NC(=O)CNC(=O)c2ccc3c(c2)OCO3)c1	–	·	–	–	·
Cc1ccc(C(=O)Nc2nccc(-c3cccs3)n2)cc1	–	28.0	–	–	–
Cc1ccc(C(=O)OC(C)C(=O)NC2CCCCC2C)cc1S(=O)(=O)N1CCCCC1 (configuration not stated)	–	–	–	?	–
CCOC(=O)Cc1nnc(NC(=O)CSc2ccc(C)cc2)s1	–	–	–	–	–
CCOCC(=O)NC1CCc2cc(OC)c(OC)c(OC)c2-c2ccc(SC)c(=O)cc21 (configuration not stated)	·	·	-66.2	·	·
Cc1ccc(S(=O)(=O)N2CCN(Cc3nnc(-c4c(-c5ccccc5)noc4C)o3)CC2)cc1	?	·	–	?	·
SMILES	Pf growth 48h	Cycloheximide cs	HCMV inh	Pf growth 96h	Shiga inhibitor
CC(C)CNc1oc(-c2ccccc2Cl)nc1C#N	–	13.5	–	–	29.0
Cc1ccc(S(=O)(=O)N(Cc2cccc(Cl)c2)C(=O)N2CCN(C)CC2)cc1	–	·	–	–	·
CCc1ccc(/C=N/NC(=O)c2cc(C3CC3)nc3ccc(Br)cc23)s1	·	–	-63.3	?	–
Cc1cc(N(CCO)CCO)ccc1N=Nc1cc(F)ccc1F	–	41	–	–	118
COc1cccc(N(CC(=O)Nc2cccnc2)S(C)(=O)=O)c1	–	–	-103	–	–
Cc1cc(C)n(CCCNC(=O)CCNS(=O)(=O)c2ccccc2C(F)(F)F)n1	–	–	–	–	–
O=C(O)CSc1nc2c(cnn2-c2ccccc2)c(=O)n1-c1ccc(Br)cc1	–	–	–	–	–
COc1ccc(N(CC(=O)N/N=C/c2cccs2)S(=O)(=O)c2ccccc2)cc1	–	–	-67	–	–
O=C(Nc1ccccc1Cl)c1ccc2nccnc2c1	–	25	–	–	67
CC1CN(S(=O)(=O)c2cc(C(=O)NCCC3=CCCCC3)ccc2Cl)CC(C)O1 (configuration not stated)	10.4µM	·	-81.6	?	·
O=C1c2oc3ccccc3c(=O)c2C(c2ccc(Br)cc2)N1c1ccccn1 (configuration not stated)	·	·	–	·	·
